Values without a mark were called inactive. Records with an inconclusive call do not appear. Activity calls are given as the source filed them. Unless noted, calls follow the shape of the dose curve; as a rule, active = well fitted curve in the direction sought with a large enough effect; inconclusive = small, poorly fitted or top-dose-only effect, or another doubt; inactive = no such curve, though single readings can be large; an effect the other way counts as inactive or inconclusive.

These results are taken from PubChem BioAssay (NCATS).

Assay [1] is described as follows: qHTS Screen of the MIPE 4.0 Collection Against Ewings Sarcoma (TC32) (AID 1259256). Also: nearly all actives have a fitted effect of over 45% in size. Also: potency is read from the fitted curve at half-maximal effect. Put shortly: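 CellTiter-Glo luminescence after 48 h compound exposure (titration) gave viability; percent activity used DMSO-treated cells as no inhibition and medium-only wells as full inhibition. Cells grown in RPMI/5% FBS, dosed 4 h post-seeding.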
For orientation: In qHTS, concentration-response curves come from the screen itself.

Assay [2] can be described thus: qHTS assay to identify small molecule inhibitors of chordoma cells - UCH-1 (AID 1259355). Also: % is scaled to controls: 0 for no effect and ±100 for the full control effect; nearly all actives have a fitted effect of over 55% in size. Put shortly: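 Seed 800 cells per well; incubate overnight at 37 C, 5% CO2. Add test compounds (15 concentrations), then the auranofin–topoisomerase-agent combination. Incubate 48hr, add CellTiter-Glo, wait 30min, read luminescence.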
Assay [3] can be described thus: qHTS assay to identify small molecule inhibitors of chordoma cells - UCH-2 (AID 1259356). Also: series mostly up to about 46 µM; % is scaled to controls: 0 for no effect and ±100 for the full control effect.
The nature of assay [4]: P-glycoprotein substrates identified in KB-8-5-11 adenocarcinoma cell line, qHTS therapeutic library screen (AID 1346987). Also: nearly all actives have a fitted effect of over 65% in size. Also: potency is read from the fitted curve at half-maximal effect. Put shortly:
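KB-8-5-11, a colchicine-selected P-gp-overexpressing KB-3-1 subline, was grown without colchicine for the assay. Cells were seeded at 500 cells/well, dosed in concentration-response and incubated 72 h at 37 degree C, 5% CO2. Viability was read by CellTiter-Glo luminescence.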

Assay [5] in a line: Natriuretic polypeptide receptor (hNpr1) antagonism - Pilot counterscreen GloSensor control cell line (AID 1347045; calls by dose curve; also: series mostly up to about 38 µM; % is scaled to controls: 0 for no effect and ±100 for the full control effect). Put shortly: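 HEK293 cGMP GloSensor cells preloaded 2 h with 2% GloSensor reagent, then compound 30 min before baseline luminescence read. Stimulated with 50 uM sodium nitroprusside, 20 min at room temperature, then read again; counterscreen for Npr1 antagonism.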

The target of assay [6] is Atrial natriuretic peptide receptor 1 (Homo sapiens) (UniProt P16066). Description: Natriuretic polypeptide receptor (hNpr1) antagonism - Pilot screen (AID 1347049; calls by dose curve;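 also: agonist-evoked cGMP luminescence read 20 min after hNppA addition; series mostly up to about 58 µM; % is scaled to controls: 0 for no effect and ±100 for the full control effect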). Put shortly: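 Readout is cGMP-driven firefly luciferase luminescence in HEK293 cells carrying hNpr1 and a PDE5-domain GloSensor, read before and 20 min after 0.1 nM hNppA stimulation. Cells had 2% substrate reagent for 2 h and test compound for 30 min.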

Assay [7] deals with Atrial natriuretic peptide receptor 2 (Homo sapiens) (UniProt P20594). Description: Natriuretic polypeptide receptor (hNpr2) antagonism - Pilot subtype selectivity assay (AID 1347050; calls by dose curve; also: % is scaled to controls: 0 for no effect and ±100 for the full control effect). Put shortly: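 Pilot selectivity screen against hNpr2: HEK293 cGMP-sensor cells are treated with LOPAC1280 compounds, then with hNppC peptide at 1 nM final. The cGMP-driven luminescence change over 20 min at room temperature is the read-out.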

Assay [8] in a line: NS1 protein of Zika virus - qHTS assay to identify small molecule inhibitors in human HEK 293 cells (AID 1347053).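 Also: series mostly up to about 46 µM; plate controls were infected untreated cells for no effect and uninfected cells for full effect; nearly all actives have a fitted effect of over 55% in size.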 Put shortly: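 Inhibition of NS1 expression was scored in HEK 293 cells given compound 1 h ahead of MR766 virus (MOI = 0.5). Following 24 h at 37 C, two anti-NS1 antibodies generated a TR-FRET signal, scaled between uninfected and infected controls.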
The target of assay [9] is T1, Tyrosine-protein phosphatase non-receptor type substrate 1 (Homo sapiens) + Leukocyte surface antigen CD47 (Homo sapiens) (UniProt P78324+Q08722). The assay can be described thus: CD47-SIRPalpha protein protein interaction - LANCE assay qHTS validation (AID 1347057; active = well fitted curve in the direction sought with a large enough effect in the signal ratio, with a control signal flat, not every such curve was filed as active; the % refers to the signal ratio; also: series mostly up to about 38 µM; 0% is about no effect). Put shortly: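 First, His-tagged CD47 and Eu-labelled anti-His antibody met the compound for 30 min; next, site-specifically biotinylated SIRPalpha was added for 30 min; finally streptavidin-APC was added before reading the TR-FRET ratio.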
(In general: Time-resolved FRET reads energy transfer from a long-lived donor to a nearby acceptor.)

Assay [10] addresses T1, Tyrosine-protein phosphatase non-receptor type substrate 1 (Homo sapiens) + Leukocyte surface antigen CD47 (Homo sapiens). The assay can be described thus: CD47-SIRPalpha protein protein interaction - HTRF assay qHTS validation (AID 1347058; active = well fitted curve in the direction sought with a large enough effect in the signal ratio, not every such curve was filed as active; the % refers to the signal ratio;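 also: recombinant soluble extracellular CD47 with His tag and biotinylated SIRPalpha domains; series mostly up to about 38 µM; 0% is about no effect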). Put shortly:
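TR-FRET read (Ch1/Ch2 ratio) of soluble extracellular CD47 and Avi-biotinylated SIRPalpha domains in PBS pH 7.4 with 0.05% IGEPAL; 7-point compound titration. Sequential 30 min room-temperature steps; non-biotinylated SIRPalpha as control inhibitor.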

For assay [11] the target is unchanged. Description: CD47-SIRPalpha protein protein interaction - Alpha assay qHTS validation (AID 1347059). Put shortly:
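Binding is measured by AlphaScreen proximity: Ni-NTA acceptor beads capture His-CD47, streptavidin donor beads capture biotin-SIRPalpha. Each of three additions (SIRPalpha with compound, CD47, beads) incubates 30 min at room temperature protected from light.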

The target in assay [12] is Parathyroid hormone/parathyroid hormone-related peptide receptor (Homo sapiens) (UniProt Q03431). Description: qHTS for PTHR1 Agonists: Optimization Screen against the NCGC LOPAC library (AID 1347079).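 Also: GloSensor cAMP luminescence in HEK-293 GP2 cells expressing human PTHR1 with IBMX; 0% is about no effect.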 Put shortly: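 Agonist readout: GloSensor cAMP luminescence, read after 15 min at room temperature. HEK-293-derived GP2 line carries PTHR1; compounds tested as a titration for 1 hr at 37C in presence of IBMX. M-PTH (1-15) served as control.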

The nature of assay [13]: qHTS of pediatric cancer cell lines to identify multiple opportunities for drug repurposing: Primary screen for TC32 cells (AID 1347089). Also: % is scaled to controls: 0 for no effect and ±100 for the full control effect; nearly all actives have a fitted effect of over 60% in size. Put shortly: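 Measured quantity: luminescence from CellTiter-Glo, reflecting metabolically active TC32 cells following 48 h of compound. Curves came straight from multi-point titrations, with 8 or 11 points in primary and 11 in confirmatory screening.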

Assay [14] in a line: Identifying Small Molecule Inhibitors of Pancreatic Cancer Stem Cells (SN12C, Adherent) (AID 1259358).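 Also: cell survival measured after 48 h of compound exposure.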 Put shortly:
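Cytotoxicity read by CellTiter-Glo luminescence after 48 h compound exposure at 37C; percent activity scaled between DMSO-treated cells and cell-free wells. Spheroid formats used cells pre-formed 14 days in stem cell media on hydrogel.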

Assay [15] can be described thus: Identifying Small Molecule Inhibitors of Pancreatic Cancer Stem Cells (SN12C, Spheroid) (AID 1259360).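 Also: 100% = DMSO-treated cells and 0% = wells without cells.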 The conditions noted are these: Potency: SN12C spheroid viability. Put shortly: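 After a 4 h attachment period, compounds were pinned into wells and cultures held 48 h under standard incubator conditions. Viability was then measured as CellTiter-Glo luminescence following 10 min at room temperature.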

Atrial natriuretic peptide receptor 2 (Homo sapiens), sequence (P20594 whole entry, looked up): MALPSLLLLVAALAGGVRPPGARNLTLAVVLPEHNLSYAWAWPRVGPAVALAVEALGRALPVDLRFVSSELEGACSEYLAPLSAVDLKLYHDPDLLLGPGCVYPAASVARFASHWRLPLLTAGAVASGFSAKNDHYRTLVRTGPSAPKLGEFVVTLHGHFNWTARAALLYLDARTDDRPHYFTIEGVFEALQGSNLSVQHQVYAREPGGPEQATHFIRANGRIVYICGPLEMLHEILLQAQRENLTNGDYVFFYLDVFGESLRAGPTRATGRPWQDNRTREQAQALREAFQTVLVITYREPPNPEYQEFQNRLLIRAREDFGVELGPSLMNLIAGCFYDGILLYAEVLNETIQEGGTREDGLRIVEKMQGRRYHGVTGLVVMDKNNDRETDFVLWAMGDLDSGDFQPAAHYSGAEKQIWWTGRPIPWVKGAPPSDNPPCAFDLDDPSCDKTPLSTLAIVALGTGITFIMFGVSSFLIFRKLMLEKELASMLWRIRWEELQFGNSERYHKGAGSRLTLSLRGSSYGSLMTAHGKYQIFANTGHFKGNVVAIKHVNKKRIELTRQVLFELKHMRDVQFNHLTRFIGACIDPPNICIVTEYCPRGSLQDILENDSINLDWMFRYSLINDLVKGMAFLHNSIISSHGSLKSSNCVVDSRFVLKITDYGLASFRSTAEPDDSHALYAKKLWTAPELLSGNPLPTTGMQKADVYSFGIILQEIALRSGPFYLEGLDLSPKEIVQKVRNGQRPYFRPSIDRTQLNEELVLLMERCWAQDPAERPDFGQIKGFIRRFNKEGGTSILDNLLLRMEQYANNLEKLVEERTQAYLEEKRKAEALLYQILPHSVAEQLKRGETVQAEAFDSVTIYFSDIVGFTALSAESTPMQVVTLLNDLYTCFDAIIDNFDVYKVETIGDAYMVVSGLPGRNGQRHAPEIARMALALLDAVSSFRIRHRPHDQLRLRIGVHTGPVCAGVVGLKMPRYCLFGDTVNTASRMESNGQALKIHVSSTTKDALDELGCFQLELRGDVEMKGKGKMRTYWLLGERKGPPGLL
T1 sequence (P78324 whole entry, looked up): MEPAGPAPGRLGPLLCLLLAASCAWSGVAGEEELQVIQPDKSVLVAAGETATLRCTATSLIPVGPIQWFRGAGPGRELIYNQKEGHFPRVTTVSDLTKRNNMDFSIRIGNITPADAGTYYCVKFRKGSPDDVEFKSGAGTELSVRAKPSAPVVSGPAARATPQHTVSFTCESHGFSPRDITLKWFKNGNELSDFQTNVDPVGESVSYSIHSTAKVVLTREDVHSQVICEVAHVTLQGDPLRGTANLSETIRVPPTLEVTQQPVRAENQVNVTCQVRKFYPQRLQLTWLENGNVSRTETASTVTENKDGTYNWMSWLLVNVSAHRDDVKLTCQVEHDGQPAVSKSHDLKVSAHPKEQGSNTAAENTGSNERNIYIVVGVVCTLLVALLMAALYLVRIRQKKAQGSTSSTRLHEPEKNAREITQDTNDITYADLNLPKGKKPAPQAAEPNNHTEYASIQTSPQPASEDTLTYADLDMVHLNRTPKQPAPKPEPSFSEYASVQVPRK
T1 sequence (Q08722 whole entry, looked up): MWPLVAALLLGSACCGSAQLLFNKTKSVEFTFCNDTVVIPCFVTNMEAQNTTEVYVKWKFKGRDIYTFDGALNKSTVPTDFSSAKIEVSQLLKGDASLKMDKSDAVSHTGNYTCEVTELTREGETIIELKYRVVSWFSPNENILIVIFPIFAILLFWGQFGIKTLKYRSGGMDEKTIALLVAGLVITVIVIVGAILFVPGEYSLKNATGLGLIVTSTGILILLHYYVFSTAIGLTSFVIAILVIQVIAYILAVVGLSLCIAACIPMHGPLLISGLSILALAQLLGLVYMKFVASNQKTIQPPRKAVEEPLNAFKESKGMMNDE
Parathyroid hormone/parathyroid hormone-related peptide receptor (Homo sapiens), sequence (Q03431 whole entry, looked up): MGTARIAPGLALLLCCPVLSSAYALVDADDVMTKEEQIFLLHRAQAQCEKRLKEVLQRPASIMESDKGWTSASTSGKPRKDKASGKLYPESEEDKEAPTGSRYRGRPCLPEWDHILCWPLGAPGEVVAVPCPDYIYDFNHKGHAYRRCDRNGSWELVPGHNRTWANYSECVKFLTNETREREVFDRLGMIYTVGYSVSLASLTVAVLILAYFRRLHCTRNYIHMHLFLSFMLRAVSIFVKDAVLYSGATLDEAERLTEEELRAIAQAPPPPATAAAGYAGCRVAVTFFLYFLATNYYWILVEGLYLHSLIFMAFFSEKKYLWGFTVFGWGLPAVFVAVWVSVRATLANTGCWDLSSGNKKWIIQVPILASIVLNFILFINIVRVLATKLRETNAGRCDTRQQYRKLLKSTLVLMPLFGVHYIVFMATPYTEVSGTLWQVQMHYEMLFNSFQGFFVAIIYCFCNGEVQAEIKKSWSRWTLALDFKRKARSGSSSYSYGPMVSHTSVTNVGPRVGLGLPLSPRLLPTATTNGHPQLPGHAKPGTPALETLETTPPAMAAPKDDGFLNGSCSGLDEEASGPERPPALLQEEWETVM
Atrial natriuretic peptide receptor 1 (Homo sapiens), sequence (P16066 whole entry, looked up): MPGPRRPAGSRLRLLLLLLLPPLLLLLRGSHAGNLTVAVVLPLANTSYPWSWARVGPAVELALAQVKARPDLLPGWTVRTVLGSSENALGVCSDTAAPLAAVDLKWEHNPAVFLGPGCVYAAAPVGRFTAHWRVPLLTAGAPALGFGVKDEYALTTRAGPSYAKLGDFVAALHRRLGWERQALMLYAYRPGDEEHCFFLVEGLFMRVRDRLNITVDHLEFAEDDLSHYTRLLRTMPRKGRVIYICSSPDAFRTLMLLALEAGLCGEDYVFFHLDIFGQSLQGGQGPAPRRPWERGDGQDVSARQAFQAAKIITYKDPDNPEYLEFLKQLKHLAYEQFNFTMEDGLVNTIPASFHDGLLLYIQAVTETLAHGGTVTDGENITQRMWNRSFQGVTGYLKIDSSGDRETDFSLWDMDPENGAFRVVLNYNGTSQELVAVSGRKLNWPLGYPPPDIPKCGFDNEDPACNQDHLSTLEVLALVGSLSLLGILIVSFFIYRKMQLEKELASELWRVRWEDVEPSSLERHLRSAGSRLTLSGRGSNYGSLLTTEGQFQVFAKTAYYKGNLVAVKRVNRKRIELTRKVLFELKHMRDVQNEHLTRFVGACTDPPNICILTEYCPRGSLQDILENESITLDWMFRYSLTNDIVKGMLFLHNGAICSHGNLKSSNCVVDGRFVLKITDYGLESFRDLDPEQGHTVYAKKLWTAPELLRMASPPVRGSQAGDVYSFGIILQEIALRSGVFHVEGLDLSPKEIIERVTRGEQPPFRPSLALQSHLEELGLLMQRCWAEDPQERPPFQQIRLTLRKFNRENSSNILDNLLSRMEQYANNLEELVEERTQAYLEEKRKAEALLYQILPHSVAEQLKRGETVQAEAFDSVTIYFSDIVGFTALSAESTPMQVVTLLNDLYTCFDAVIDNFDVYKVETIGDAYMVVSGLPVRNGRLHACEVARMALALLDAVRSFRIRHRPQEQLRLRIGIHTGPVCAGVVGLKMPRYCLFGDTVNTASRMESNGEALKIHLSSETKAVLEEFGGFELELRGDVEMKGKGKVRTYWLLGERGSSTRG

Take `NC(=O)c1cnccn1`: the Potency result in assay [1], in assay [2], in assay [4], in assay [7], in assay [8] and in assay [13] was “inactive” in each case. For the same compound, the call in [3], in assay [5], in assay [6], in assay [9], in assay [10] and in [11] was inactive. Moreover, the compound was called inactive in assay [12].
In the case of `OC(CN1CCC(Cc2ccc(F)cc2)CC1)c1ccc(Cl)cc1` (stereo unspecified), the Potency entry in [1], in assay [14], in assay [15], in assay [4], in assay [7] and in assay [8] was “inactive” each time. Also, the Potency entry in assay [13] is “inactive”. Also, the activity, negative = inhibition in assay [2] is 16.1% [at 9.21 µM]. For the same compound, the outcome in assay [3], in assay [5], in [6], in assay [9], in [10] and in assay [11] was inactive. Moreover, in [12], the result was inactive.
Regarding `O=NN(CCCl)C(=O)NCCCl`, the Potency entry in assay [1], in assay [2], in [4], in assay [7], in assay [8] and in assay [13] was “inactive” throughout. In addition, the outcome in assay [3], in assay [5], in [6], in assay [10], in assay [11] and in assay [12] was inactive.
Consider `Clc1cccc(Cl)c1NC1=NCCN1`, for which the Potency entry in assay [1], in [2], in assay [4], in assay [7] and in assay [8] was “inactive” throughout. The result in [3], in assay [5], in [6], in assay [10], in [11] and in assay [12] was inactive.
Turning to `Clc1ccc(Nc2nnc(Cc3ccncc3)c3ccccc23)cc1`, the Potency in assay [1] is 26.4 µM (active). The Potency result in assay [2], in [14], in [4], in assay [8] and in assay [13] was “inactive” throughout. Further, the outcome in assay [3] was inactive.
Take `CC(C)NCC(O)COc1ccc(COCCOC(C)C)cc1` (stereo unspecified): the Potency result in assay [1], in assay [2], in [4], in assay [7], in assay [8] and in assay [13] was “inactive” throughout. The call in assay [3], in [5], in assay [6], in [10], in [11] and in assay [12] was inactive.
On to `CCOC(=O)C1=C[C@]2(CC)CCCN3CCc4c(n1c1ccccc41)[C@@H]32`, for which the Potency in assay [1] is 18.7 µM (active); in assay [4] it was 26.4 µM (active). The Potency result in [2], in assay [7], in assay [8] and in [13] was “inactive” throughout. Besides, the outcome in assay [3], in assay [5], in [6], in assay [10], in [11] and in assay [12] was inactive.
Turning to `O=c1n(CCCN2CCN(c3cccc(Cl)c3)CC2)nc2ccccn12`, the Potency result in assay [1], in [2], in assay [4], in [7] and in [8] was “inactive” in each case. Also, the compound was classed as inactive in assay [3], in assay [5], in assay [6], in [10], in assay [11] and in assay [12].
Take `Cc1cn[nH]c1`: the Potency result in assay [1], in assay [2], in [4], in assay [7], in assay [8] and in [13] was “inactive” in each case. For the same compound, the call in [3], in [5], in assay [6], in [9], in [10] and in [11] was inactive. For the same compound, the outcome in assay [12] was inactive.
